Several values for one entry are separate records, joined by “and”; a condition that tells them apart may be missing. Equal entries are not always repeated. Hit rate of the full screen: of about 69,000 compounds, about 2,600 (3.8%) were called active. Only a selection was taken, and actives are over-represented in it overall. A number with no mark means an inactive call. No stated cut-off is given here; in the data, active means activity change below about -70% (passing the limit was not always enough); inconclusive means no clear call, values can overlap the other calls.
Assay: inhibitors of Toxoplasma growth in IFN-γ-primed hosts – cell-based, primary screen (AID 1259416);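 further: host cells are HeLa cells infected with Toxoplasma gondii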
Conditions: Toxoplasma gondii growth in IFN-gamma-treated host cells; active compounds read low; concentration not given here

| Compound | activity change, negative = inhibition |
| --- | --- |
| Cc1ccc(NC(=O)CC(=O)NCCc2cnc[nH]2)cc1Cl | 5.77% |
| Cc1cc(Nc2cc(CN3CCOCC3)c3nc(C)c(Cc4ccc(Cl)cc4F)n3n2)n[nH]1 | -78.1% (active) |
| COc1ccc(S(=O)(=O)N2CCOCC2)cc1NC(=O)COc1ccccc1 | -52.6% |
| Cc1ccc(Cl)cc1NC(=O)c1nnn(Cc2nc(-c3cccc(Cl)c3)oc2C)c1C | 55.8% |
| COCC(=O)Nc1ccc(-c2nc(-c3cc(C)ccc3C)co2)cc1 | 11.3% |
| CCCCN(Cc1ccccc1)C(=O)c1cc2cccnc2n(Cc2ccc(Cl)cc2)c1=O | 28.6% |
| Cc1ccc2oc(CN(CCCO)Cc3sccc3C)c(C)c2c1 | -33.4% |
| CC(=O)NC1(c2ccc(F)cc2)CCN(Cc2ccc(Oc3ncccn3)cc2)CC1 | 9.39% |
| Cc1nc(N2CCCC2)nc2c1CCN(C(=O)Nc1ccccc1F)CC2 | -2.86% |
| Cc1[nH]c2ccccc2c1Sc1ccc(Cl)cc1 | -55.7% |
| COCCN1CCO[C@@H]2CN(Cc3ccccc3F)C[C@@H]2C1 | -4.47% |
| Cc1cccc2[nH]nc(-c3cc(NCCN(C)C)nc4[nH]ccc34)c12 | -0.259% |
| Cc1oc(-c2cccc(Oc3ccccc3)c2)nc1CN1[C@@H]2CC[C@H]1CNC(=O)C2 | -8.53% |
| Cc1noc(C)c1S(=O)(=O)N(C)C[C@@H]1OCCCC[C@H](C)Oc2ccc(NC(=O)CCC(F)(F)F)cc2C(=O)N([C@H](C)CO)C[C@H]1C | 94.9% |
| CCOc1ccccc1CNC(=O)c1nc(-c2cccc(F)c2)n2c1CCCCC2 | -84.4% (active) |
| COc1cc(NC(=O)Nc2cccc(CNC(=O)O[C@H]3CCOC3)c2)ccc1-c1cnco1 | -72.9% (active) |
| CCCCc1c(O)cc(-c2ccccc2)n(Cc2ccccc2)c1=O | -76.1% (active) |
| C=CCNC(=O)c1c(O)c2cccnc2n(-c2cccc(F)c2)c1=O | -76.4% (active) |
| O=C(Cc1ccccn1)N1[C@@H]2CNc3ccccc3[C@@H]2[C@@H]1CO | 1.07% |
| O=C(C1CCOCC1)N1CC(=O)N2[C@H](CO)[C@H](c3ccc(C#CC4CCCCC4)cc3)[C@H]2C1 | 19.2% |
| CCC(NC(=O)CCn1c(C)cc2ccccc21)c1cccnc1 (stereo unspecified) | 0.306% |
| COc1cccc(-c2cccc3[nH]ccc23)n1 | 35.3% |

| Compound | activity change, negative = inhibition |
| --- | --- |
| CNC[C@H]1OCCCC[C@@H](C)Oc2ccc(NS(=O)(=O)c3ccc(F)cc3)cc2C(=O)N([C@H](C)CO)C[C@H]1C | 193% |
| CCCc1nc(C)c(CNC(=O)C2CCOC2)s1 (stereo unspecified) | -2.34% |
| COc1ccc(CNC(=O)c2c(O)c3cccnc3n(-c3ccc(F)cc3)c2=O)cc1 | 85.2% |
| CN(C)C(=O)NC[C@H]1CCC[C@]2(CCN(Cc3nccs3)C2)O1 | -40.2% |
| COc1cc(CN(C)Cc2ncccc2C)cc(OC)c1 | -4.74% |
| COC(C)c1nncn1-c1cccc2ccccc12 (stereo unspecified) | -48.2% |
| Cc1nn(CC(C)C)c2c1C(c1cnn3cccnc13)CC(=O)N2 (stereo unspecified) | -4.06% |
| COc1cccc(-n2c(=O)c(C(=O)Nc3ccccc3F)c(O)c3cccnc32)c1 | 40% |
| Cc1c(C(=O)N2CCC3(CC2)CC(O)(c2nccs2)CO3)oc2ccccc12 (stereo unspecified) | -14.2% |
| O=C(O)CC1(CC(=O)Nc2ccc(N3CCCCC3)cc2)CCCCC1 | 96.8% |
| Cn1cc(C(CNC(=O)Nc2cccc(F)c2)c2cccnc2)c2ccccc21 (stereo unspecified) | 27% |
| O=C(O)c1ccc(NC(=S)NCc2cccs2)cc1 | 33.4% |
| CCOC(=O)c1nc(NCCc2c[nH]c3ccc(Cl)cc23)c2c(C)noc2n1 | 46.7% |
| CC1=CC[C@@H]2CN(C(=O)c3cc(C(C)(C)C)[nH]c(=O)n3)C[C@@H]2C1 | 5.83% |
| O=C(Cn1c(=O)cc(C(=O)N2CCCCC2)c2ccccc21)NC1CCCC1 | 11.6% |
| Cc1oc(C(C)(C)C)cc1C(=O)Nc1ccc(SCc2cccc(Cl)c2F)cc1 | -75.3% (active) |
| Cc1ccc(NC(=O)NCC(c2cccnc2)c2c[nH]c3ccccc23)cc1F (stereo unspecified) | 41.3% |
| O=C1CCCN1CC1CN(Cc2ccccn2)Cc2nccn2C1 (stereo unspecified) | -70.8% (active) |
| CCN1C(=O)[C@H]2CN(c3ncccn3)C[C@@H]2C12CCN(S(=O)(=O)CC(C)C)CC2 | -13.4% |
| CCc1cc(CN2CCCC2c2nc3ccc(C)cc3[nH]2)on1 (stereo unspecified) | 9.45% |
| Cc1ccc(-c2ccccc2[C@H]2[C@@H](C#N)N(c3ncc(-c4ccccc4)s3)[C@@H]2CO)cc1 | -77.5% (active) |
| COc1cccc(NC(=O)Nc2ccc3c(c2)C(=O)N(C)C[C@@H](OC)[C@H](C)CN(CC2CC2)[C@H](C)CO3)c1 | 63.1% |

| Compound | activity change, negative = inhibition |
| --- | --- |
| CN1C(=O)c2cc(NC(=O)C3CCOCC3)ccc2OC[C@@H]2O[C@H](CC(=O)NCc3ccccc3F)CC[C@H]21 | 11.5% |
| C[C@@H]1CN([C@H](C)CO)C(=O)c2c(c3ccccc3n2C)-c2ccccc2CO[C@H]1CN(C)C(=O)[C@@H](Cc1ccccc1)N(C)C | -51.4% |
| CC(C)(C)c1nc(-c2cccc(NS(=O)(=O)c3c(F)cccc3F)c2F)c(-c2ccnc(N)n2)s1 | -83.7% (active) |
| COc1cccc(-c2nc3c(s2)CN(S(=O)(=O)c2cccc(F)c2)CC3)c1 | -87.6% (active) |
| C[C@H]1CN([C@@H](C)CO)C(=O)c2cccc(NC(=O)C3CCOCC3)c2O[C@@H]1CN(C)C(=O)Nc1cccc2ccccc12 | 5.47% |
| CC[C@]1(O)C[C@@H]2CN(CCc3c([nH]c4ccccc34)[C@@](C(=O)OC)(c3cc4c(cc3OC)N(C)[C@H]3[C@@](O)(C(=O)OC)[C@H](OC(C)=O)[C@]5(CC)C=CCN6CC[C@]43[C@@H]65)C2)C1 | -97.6% (active) |
| Cc1nnsc1CNC(=O)CC1CCc2ccccc21 (stereo unspecified) | -7.08% |
| CN(n1cnc2ccccc2c1=O)S(=O)(=O)c1cc(Cl)sc1Cl | -76.6% (active) |
| CCOCCn1nc(C)cc1C(=O)N1CCCC2(CNC(=O)O2)C1 (stereo unspecified) | -0.947% |
| OCCn1c(-c2ccc(-c3ccn[nH]3)cc2)nc2ccccc21 | 92.2% |
| Cc1nc2cc(C(=O)NC3(c4ccc5c(c4)OCO5)CCCC3)ccc2s1 | -5.47% |
| CN(C)c1nc2c(c(=O)[nH]1)CCN(C(=O)C1(c3ccc(Cl)cc3)CCC1)C2 | -11.9% |
| O=C(CCn1cnnn1)NCc1cnn2ccccc12 | 1.34% |
| O=C1c2cc(OCCN3CCCCC3)ccc2-c2ccc(OCCN3CCCCC3)cc21 | -90% (active) |
| CN(CCCc1ccccc1)C(=O)c1cc(CN2CCC(O)CC2)on1 | 6.96% |
| Cc1nn(C)c2c1C(c1cc(F)ccc1-n1cccn1)CC(=O)N2 (stereo unspecified) | -37.8% |
| O=C(c1nc2sccn2c1CN1CCC(c2ccccc2Cl)C1)N1CCCCC1 (stereo unspecified) | 1.45% |
| CN(C)C(=O)CN1CC2CN(Cc3ccncc3)CCC2(c2ccccc2)C1 (stereo unspecified) | -2.67% |
| COc1ccc(NC(=O)c2cccc(CN3C[C@@H](C)O[C@@H](C)C3)c2)cc1 | 26.7% |
| S=C(NCCCc1cnc[nH]1)NCCCN(Cc1ccc(Cl)c(Cl)c1)c1ccc(Br)cn1 | -78.1% (active) |
| CC(C)CNC(=O)c1ccc2c(c1)C(c1ncn(C(C)C)n1)CN2C(=O)c1ccccc1 (stereo unspecified) | -46.3% |
| CN1C[C@@H]2C3(CCN(C(=O)Nc4ccccc4)CC3)CC[C@@]2(C(=O)N2CCCC2)C1 | 6.69% |

| Compound | activity change, negative = inhibition |
| --- | --- |
| CNC(=O)c1ccccc1Nc1nc(Nc2ccc(N3CCOCC3)cc2OC)ncc1Cl | -72.7% (active) |
| COc1ccc(C)cc1NC(=O)C(=O)NCCc1sc(-c2ccc(F)cc2)nc1C | 0.139% |
| COc1cc(OC)c(Nc2nc(-c3nnc(-c4ccccc4)o3)nc3ccccc23)cc1Cl | 268% |
| CNc1nc(N2CCN(Cc3nccn3C(C)C)CC2)nc2c1CCC2 | 8.7% |
| CN1CCN([C@H]2CN(Cc3ncc[nH]3)C[C@@H]2O)CC1 | 28% |
| CSc1nnc(SC)n1CCNC(=O)Nc1cccc(Cl)c1 | -80.6% (active) |
| CC1=C(C(=O)NCCCN2CCCCC2)C2(CCN(S(C)(=O)=O)CC2)OC1=O | 16.4% |
| CC(C)c1cc(C(=O)NCCCc2nc3ccccc3n2C)n(C)n1 | -0.0637% |
| CC(=O)Nc1ccc(NS(=O)(=O)c2ccc3oc(=O)ccc3c2)cc1 | 137% |
| Cn1nc(C(=O)NCC2CCC(c3nnc(-c4ccncc4)o3)CC2)ccc1=O (stereo unspecified) | 24.6% |
| COc1cccc2[nH]c(C(=O)N3CCCC(c4cc(CN(C)C)n(C)n4)C3)cc12 (stereo unspecified) | 5.73% |
| Clc1ccc(C(Cn2ccnc2)OCc2ccsc2Cl)c(Cl)c1 (stereo unspecified) | -59.6% and 3.6% |
| CC(=O)N1CCn2c(-c3cnn(C)c3)cnc2C12CCN(S(=O)(=O)C1CC1)CC2 | 7.11% |
| c1ccc2c(-c3noc4c3CN(CC3CCCO3)CC4)cccc2c1 (stereo unspecified) | -4.04% |
| CCCN(CCC)C(=O)NCCCCCCNC(=O)N(CCC)CCC | -0.334% |
| Cn1nc(CC(=O)Nc2cccc(Cl)c2)c2ccccc2c1=O | -79% (active) |
| CC(C)Oc1cccc(-c2csc(C(N)=O)c2)c1 | 65.6% |
| Cc1ccn(CC(=O)N2CCN3CCNC(=O)C3C2)n1 (stereo unspecified) | -2.78% |
| Cc1nc(Nc2ccc(Cl)cc2)sc1C(=O)c1ccncc1 | 0.796% |
| CC(=O)NCCc1csc(C2CCN(C(=O)NCc3ccc(F)cc3)CC2)n1 | -3.56% |

From PubChem BioAssay AID1259416 (Broad Institute, 2018)
